The list is not random: actives were taken first. Their share in the collection is about 27%.
CYP2C19 activ: cytochrome P450 2C19 (human) activation. activation factor at 5 µM. recombinant CYP2C19, luciferin-H EGE luminescence; active compounds read high; 0 = fully inhibited enzyme, 1 = untreated enzyme. AID 1025. P33261. 96,000 tested, under 10 active;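 active = activation factor of at least 2 at 5 µM in the primary screen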
Target sequence (P33261 whole entry, looked up): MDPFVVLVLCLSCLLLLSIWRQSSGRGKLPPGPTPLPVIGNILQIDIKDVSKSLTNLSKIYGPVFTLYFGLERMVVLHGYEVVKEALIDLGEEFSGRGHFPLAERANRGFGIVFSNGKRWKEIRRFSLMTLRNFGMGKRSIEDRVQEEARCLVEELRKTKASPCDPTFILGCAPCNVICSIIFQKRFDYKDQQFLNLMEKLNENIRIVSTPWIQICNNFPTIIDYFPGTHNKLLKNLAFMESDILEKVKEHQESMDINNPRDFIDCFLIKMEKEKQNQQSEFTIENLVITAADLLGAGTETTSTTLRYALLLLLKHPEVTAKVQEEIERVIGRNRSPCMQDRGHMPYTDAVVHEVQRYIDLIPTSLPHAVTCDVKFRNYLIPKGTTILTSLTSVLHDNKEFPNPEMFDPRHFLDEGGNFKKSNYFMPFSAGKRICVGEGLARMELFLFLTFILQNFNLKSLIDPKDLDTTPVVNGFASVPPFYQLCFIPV
CYP2C19 inh: inhibitors of human CYP2C19; P33261; CYP2C19 Supersomes, luciferin-H EGE luminescence, 30 min; inhibition, % at 5 µM; 96,000 compounds, 21% hits;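 active = CYP2C19 inhibition above a set limit at 5 µM in the primary screen, cut at about 50% in these data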
Cav3 T inh: inhibitors of human Cav3.2 T-type calcium channel; O95180; Cav3.2-expressing cells, Fluo-4 calcium fluorescence FDSS; active compounds read low; B-score at 10 µM; 100,000 compounds, 4% hits;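 active = single-dose well whose peak fluorescence ratio is a statistical outlier from its plate by either plate-standardised score or position-corrected B-score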
CYP2C9 act: increases human cytochrome P450 2C9 activity; recombinant CYP2C9, luciferin-H conversion, luminescence; active compounds read high; factor 1 = untreated enzyme, 0 = blocked; activation factor at 5 µM; P11712; 96,000 compounds, 1.4% hits;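 active = activation factor of 2 or more for CYP2C9 at a 5 µM dose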
CYP2C9 inh: human CYP2C9 inhibition | P11712 | CYP2C9 Supersomes, luciferin-H conversion, luminescence | inhibition, % at 5 µM | 96,000 compounds, 20% hits | AID 777;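 active = blocking of liver enzyme CYP2C9 beyond about 50% at 5 µM, limit read from the data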
A number is an active result; i = inactive; nt = not tested or not shown.

SMILES	CYP2C19 activ	CYP2C19 inh	Cav3 T inh	CYP2C9 act	CYP2C9 inh
Cc1ccc(NC(=O)C(c2ccc(Cl)cc2)N2CCCCC2)cc1 (stereo unspecified)	i	i	-7	i	i
CCCSc1nc(C)c(CC(=O)O)c(=O)[nH]1	i	i	i	i	i
CCc1nn(C(C)C(=O)N2CCc3ccccc3C2)c(=O)c2cc3occc3n12 (stereo unspecified)	i	94	i	i	61
CCCC/C(C)=N\NC(=O)CNS(=O)(=O)c1ccc([N+](=O)[O-])cc1	i	i	i	i	i
NC(=O)CSCc1c(Cl)cccc1Cl	i	i	i	i	i
CCn1c(SCC(=O)Nc2ccc(C(=O)OC)cc2)nnc1-c1cccs1	i	51	i	i	i
CN(C)/C=N/c1c(C#N)nnn1Cc1ccccc1	i	67	i	i	i
CCOc1ccccc1OCc1nn2c(COc3ccccc3)nnc2s1	i	i	i	i	i
N#Cc1cc2cc3c(cc2nc1N1CCOCC1)OCO3	i	55	i	i	i
Cc1ccc(S(=O)(=O)N2CCOC2CNC(=O)C(=O)NCc2ccco2)cc1 (stereo unspecified)	nt	nt	i	nt	nt
CCCCSc1nc2sc3c(c2c(=O)[nH]1)CCC3	i	i	i	i	i
Cc1cccc(NC(=S)NNC(=O)c2csc3c2CCCC3)c1	i	i	-3.48	i	i
N#CCCCSc1nnc(-c2ccccn2)o1	i	i	nt	i	i
COc1ccc(NC(=O)NCCN2C(=O)C3C4C=CC(C4)C3C2=O)cc1 (stereo unspecified)	i	i	i	i	i
CCOC(=O)CN1NC2(CCCC(C)C2)NC1=S (stereo unspecified)	i	61	i	i	i
Cc1ccc(C(c2nnnn2C2CCCC2)N2CCN3CCCC3C2)cc1 (stereo unspecified)	i	i	i	i	i
CC(C)NC(=O)c1ccc2c(c1)S(=O)(=O)c1ccccc1C2=O	i	i	i	i	i
COc1ccc(OC)c(-c2csc3nnc(SCC(=O)Nc4ccc(NC(C)=O)cc4)n23)c1	i	i	i	i	52.8
COc1ccc(S(=O)(=O)N(C)Cc2cccs2)cc1Br	i	96	i	i	i
COC(C[C@@H]1O[C@H]1C(=O)[C@@H](C)OCc1ccccc1)OC	nt	nt	i	nt	nt
Cc1c(Nc2cc(N3CCCCCC3)c3nonc3c2[N+](=O)[O-])c(=O)n(-c2ccccc2)n1C	i	i	i	i	i
CNC(=O)C1C2C=CC3(O2)C1C(=O)N(CCOC)C3C(=O)NCc1ccc(OC)cc1 (stereo unspecified)	i	i	i	i	i
Cc1ccc(C(=O)NC(=S)Nc2cc(-c3nc4ccccc4s3)ccc2C)cc1	i	i	nt	i	i
O=C(Nc1ncc(Cc2ccccc2Cl)s1)C1CCCO1 (stereo unspecified)	nt	nt	i	nt	nt
CC1CCCCN1CCNC(=O)C1CCN(S(=O)(=O)c2cccc3cccnc23)CC1 (stereo unspecified)	i	i	i	i	i
SMILES	CYP2C19 activ	CYP2C19 inh	Cav3 T inh	CYP2C9 act	CYP2C9 inh
COc1cccc(N2C(=O)CC(N3CCC(c4nc5ccccc5[nH]4)CC3)C2=O)c1 (stereo unspecified)	i	i	i	i	i
O=C(c1ccc(CS(=O)(=O)c2ccc(Br)cc2)o1)N1CCN(c2ccccn2)CC1	i	i	i	i	68.7
CCOC(=O)Cn1c(=O)oc2cc(S(=O)(=O)Nc3cccc(C)c3)ccc21	i	50	i	i	54
COC(=O)N1CC(=O)N(OC)C1c1ccc(Cl)cc1Cl (stereo unspecified)	i	86.9	i	i	i
Cc1ncc(S(=O)(=O)c2ccccc2)c(-c2ccccc2)n1	i	i	i	i	i
CC(C(=O)OCC(=O)Nc1ccc2c(c1)OCO2)N1C(=O)c2ccccc2C1=O (stereo unspecified)	i	73.7	i	i	68.3
COc1cc(NC(=O)c2cc3nc(-c4ccccc4)cc(-c4ccccc4)n3n2)cc(OC)c1OC	i	i	i	i	64
CN(C)S(=O)(=O)c1cccc(C(=O)Nc2cc(Cl)cc(Cl)c2)c1	i	i	i	i	98.2
Cc1cccc(NC(=O)CCn2ccnc2C)c1	i	62	i	i	i
CCCCOc1ccc(C(CC(=O)NC)C(=O)O)cc1 (stereo unspecified)	i	i	i	i	i
O=C(CSC1=NCCS1)Nc1ccccc1F	i	79	i	i	i
CC1(C)Cc2c(C#N)c(SCc3ccccc3)nc(N3CCOCC3)c2CO1	i	i	i	i	88.2
COc1ccccc1N1CCN(C(=O)c2ccc(NC(C)=O)cc2)CC1	i	i	nt	i	i
Nc1cccc(Nc2nc(OC(C(F)(F)F)C(F)(F)F)nc(OC(C(F)(F)F)C(F)(F)F)n2)c1	i	i	i	i	i
CCOC(=O)c1c(C)oc2cc(Br)c(OC)cc12	i	i	i	i	i
COc1ccc2nc(NC(=O)CSc3nc4ccccc4o3)sc2c1	i	62	i	i	i
COc1cccc2cc(C(=O)n3ccc(C)n3)c(=O)oc12	i	i	i	i	i
COc1ccc([N+](=O)[O-])cc1C1NN=C(c2ccccc2O)S1 (stereo unspecified)	i	i	-3.68	i	i
CCCCN(CCCC)CP(=O)(c1ccccc1)c1ccccc1	i	i	-5.77	i	i
CN1c2ccccc2C(O)=C(C(=S)Nc2ccc(Cl)cc2)S1(=O)=O	i	i	-7.4	i	97
Cn1c(SCC(=O)NCC2CCCO2)nnc1-c1ccc(S(=O)(=O)N2CCCC2)cc1 (stereo unspecified)	i	i	i	i	i
COC(=O)CN1C(=O)C(O)(CC(=O)c2ccccc2)c2ccccc21 (stereo unspecified)	i	51.2	i	i	i
O=C(OCC#CCSc1nnc(-c2ccccc2)o1)c1ccco1	i	88.1	i	i	57.7
CCOC(=O)C1CCN(C(=O)c2ccc(OCC)c(OCC)c2)CC1	i	i	i	i	i
Clc1ccc(CSc2nnc(-c3ccncc3)o2)cc1	i	92	i	i	82
SMILES	CYP2C19 activ	CYP2C19 inh	Cav3 T inh	CYP2C9 act	CYP2C9 inh
Cn1c(N)c(C(=O)CNC2CCCCC2)c(=O)n(C)c1=O	nt	nt	i	nt	nt
Oc1c(C(c2cccc(F)c2)N2CCN(Cc3ccccc3)CC2)sc2ncnn12 (stereo unspecified)	nt	nt	i	nt	nt
Cc1ncc(S(=O)(=O)c2ccccc2)c(-c2ccccc2Cl)n1	i	61.5	i	i	i
COc1ccc(S(=O)(=O)n2ccc(C)n2)cc1C	i	50	i	2.4	i
CCOc1ccc(C2=Cc3cc(OC)c(OC)cc3C(=C(Cl)Cl)O2)cc1	i	i	i	i	i
O=C(c1cccn2c(=O)c3ccccc3nc12)N1CCN(Cc2ccc3c(c2)OCO3)CC1	i	i	i	i	75.3
COc1ccccc1CNC(=O)C1CC(c2cccc([N+](=O)[O-])c2)=NO1 (stereo unspecified)	i	i	i	2.5	i
COc1ccc2c(c1)N(C(=O)CSc1n[nH]c(C)n1)C(C)(C)C=C2C	i	i	i	i	i
COc1cc(OC)c2c(c1O)OC(c1ccccc1)CC2=O (stereo unspecified)	nt	nt	i	nt	nt
N#C/C(=C\c1cn(CCOc2ccccc2)c2ccccc12)C(=O)NCc1ccco1	i	i	i	i	i
CC(C)(C)n1nc2c(c1NC(=O)Cc1ccc(F)cc1)CSC2	i	64	i	i	68

Compound activity deposited in PubChem BioAssay by several laboratories.
